We go through 17 compounds from PubChem BioAssay (NCATS).

Values joined by “and” are separate entries in the source; they are usually repeats but may differ in a detail not shown here. Equal entries are not always repeated. Inconclusive results are not listed. More than one record can exist for a structure, and the calls need not agree. Active and inactive are the calls of the source. Unless noted, calls follow the shape of the dose curve; as a rule, active = well fitted curve in the direction sought with a large enough effect; inconclusive = small, poorly fitted or top-dose-only effect, or another doubt; inactive = no such curve, though single readings can be large; an effect the other way counts as inactive or inconclusive.

A short description of test [1]: Primary qHTS for small molecule stabilizers of the endoplasmic reticulum resident proteome: Secreted ER Calcium Modulated Protein (SERCaMP) assay (AID 1508630). Also: % is scaled to controls: 0 for no effect and ±100 for the full control effect. Put shortly:
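GLuc-SERCaMP-expressing SH-SY5Y cells, pretreated 16 h with compound, are challenged with thapsigargin to empty ER calcium stores; after 4 h, coelenterazine is added directly to the medium and luminescence is imaged.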
For orientation: Quantitative high-throughput screening tests each substance at several concentrations.

The target of test [2] is Protein phosphatase 1D (Homo sapiens) (UniProt O15297). Kind of test: Rhodamine-PBP qHTS Assay for Modulators of WT P53-Induced Phosphatase 1 (WIP1) (AID 1347425). Also: % of control where 0% means no effect. The method, boiled down:
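WIP1 (5 nM final) was preincubated with compound for 1 hour at room temperature. It then dephosphorylated 10 uM VEPPL-pS-QETFS peptide in Tris-HCl pH 7.5 with 30 mM MgCl2. Released Pi was detected by 10 uM Rh-PBP fluorescence (ex 525/em 598 nm) read at 1-min intervals for 11 min, as delta f1 - f0.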

The nature of test [3]: Primary qHTS for inhibitors of La Crosse Virus (LACV) - induced cell death in SH-SY5Y cells (AID 1508616).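 Also: top concentration of the series differs between compounds; 0% = infected DMSO wells and 100% = uninfected DMSO wells; higher means more rescue of cells from virus-induced death.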 Put shortly:
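Readout was luminescence from ATPLite 1step added after a 6-day LACV infection (0.01 MOI) of SH-SY5Y cells that had received pin-transferred compound 24 hr after seeding.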

The target in test [4] is Calcium and integrin-binding protein 1 (Homo sapiens) (UniProt Q99828). Kind of test: Primary qHTS for Identification of Calcium Integrin Binding Protein 1 (CIB1) Competitor (AID 1508620). Also: potency is read from the fitted curve at half-maximal effect. Put shortly:
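CIB1-GST (1 uM final) and compound incubated 15 min at room temperature before adding FITC-alphaIIb peptide tracer (100 nM final). Competition for binding read by fluorescence polarization (ex 480, em 540) after another 15 min at room temperature.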

The nature of test [5]: Primary qHTS for inhibitors of nuclear receptor binding SET domain protein 2 (NSD2) in an isogenic RCH-ACV NSD2 p.E1099K mutant (9B) (AID 1645876). Also: nearly all actives have a fitted effect of over 70% in size. Also: potency is read from the fitted curve at half-maximal effect.
The target in test [6] is Cytochrome P450 2D6 (Homo sapiens) (UniProt P10635). Kind of test: Cytochrome P450 family 2 subfamily D member 6 (CYP2D6) small molecule antagonists: luciferase biochemical (cell-free) qHTS assay (AID 1645840; active = well fitted curve in the direction sought with a large enough effect in the repeat runs; an effect the other way counts as inactive or inconclusive; also: nearly all actives have a fitted effect of over 55% in size; also: potency is read from the fitted curve at half-maximal effect). The method, boiled down: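 P450-Glo luminescent screen: recombinant CYP2D6 enzyme–proluciferin substrate mix preincubated with compound 10 min at room temperature, then NADPH regeneration added for 1 h at room temperature. Detection reagent added for 20 min; luciferin light read as relative luminescence units.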
Chain of Cytochrome P450 2D6 (Homo sapiens) (P10635 whole entry, looked up): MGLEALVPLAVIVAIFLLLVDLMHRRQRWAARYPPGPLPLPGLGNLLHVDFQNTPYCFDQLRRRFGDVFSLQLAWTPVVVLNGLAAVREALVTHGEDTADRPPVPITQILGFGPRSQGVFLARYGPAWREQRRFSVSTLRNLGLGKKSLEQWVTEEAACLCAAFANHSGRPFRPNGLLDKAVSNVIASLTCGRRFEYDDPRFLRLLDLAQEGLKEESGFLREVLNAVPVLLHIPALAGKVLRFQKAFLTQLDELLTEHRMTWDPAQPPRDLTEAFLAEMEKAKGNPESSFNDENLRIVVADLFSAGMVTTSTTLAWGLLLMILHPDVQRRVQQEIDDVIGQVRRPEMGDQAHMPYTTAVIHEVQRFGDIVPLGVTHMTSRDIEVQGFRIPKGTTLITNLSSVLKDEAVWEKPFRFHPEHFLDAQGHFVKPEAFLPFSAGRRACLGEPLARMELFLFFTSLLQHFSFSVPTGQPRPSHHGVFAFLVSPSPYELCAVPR

Test [7] concerns the target Cytochrome P450 2C9 (Homo sapiens) (UniProt P11712). The test can be described thus: Cytochrome P450 family 2 subfamily C member 9 (CYP2C9) small molecule antagonists: luciferase biochemical (cell-free) qHTS assay (AID 1645842; active = well fitted curve in the direction sought with a large enough effect in the repeat runs; an effect the other way counts as inactive or inconclusive; also: nearly all actives have a fitted effect of over 55% in size; also: potency is read from the fitted curve at half-maximal effect). The method, boiled down:
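Luminescence, after 20 min with luciferin detection reagent, reflected CYP2C9 turnover during a 1 h NADPH-driven reaction at 37C. Enzyme-substrate mix contained 0.4% bovine serum albumin and was preincubated with compound 10 min at room temperature.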

Test [8] addresses Cytochrome P450 3A4 (Homo sapiens) (UniProt P08684). The test can be described thus: Cytochrome P450 family 3 subfamily A member 4 (CYP3A4) small molecule antagonists: luciferase qHTS assay (AID 1645841; active = well fitted curve in the direction sought with a large enough effect in the repeat runs; an effect the other way counts as inactive or inconclusive; also: nearly all actives have a fitted effect of over 45% in size). The method, boiled down: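 Luminescent CYP3A4 activity readout: compounds plus enzyme-substrate mix 10 min at room temperature, reaction started with NADPH regenerating system for 1 h, stopped with detection reagent, read after 20 min. Ketoconazole served as control.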

Test [9] can be described thus: Counterscreen qHTS for small molecule stabilizers of the endoplasmic reticulum resident proteome: GLuc-NoTag assay (AID 1508627). Also: potency is read from the fitted curve at half-maximal effect. The method, boiled down:
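Luminescence of Gaussia luciferase secreted into the medium (coelenterazine, 0.07x final, unlysed cells) was the read-out. Human SH-SY5Y neuroblastoma cells constitutively secreting untagged GLuc received compound for 19 h, then 100 nM thapsigargin for 4 h.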
On the technique in general: A counterscreen serves to expose hits that act by an unwanted route or on another target.

A short description of test [10]: Cell Viability qHTS for small molecule stabilizers of the endoplasmic reticulum resident proteome (AID 1508629).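 Also: human SH-SY5Y neuroblastoma cells carrying the GLuc-SERCaMP reporter; compound exposure about 46 h in total before the viability read; % is scaled to controls: 0 for no effect and ±100 for the full control effect.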 Conditions: cell viability counter-screen, 100 nM thapsigargin for final 4 h.
The nature of test [11]: A High-Content qHTS Against Drug Library for the Identification of Small Molecules that Inhibit DYT1 Early Onset Primary Dystonia-Associated Cell Pathology (AID 1645839; calls by dose curve; also: potency is read from the fitted curve at half-maximal effect). The method, boiled down: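 In this high-content image screen, delE TorsinA mislocalization in inducible Flp-In 293 cells is scored as %pathology, with cell count serving as the counterscreen. Compound exposure lasts 48 h under tetracycline induction in reduced-serum medium.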

The nature of test [12]: Validation qHTS assay for inhibitors of Activation Induced Cytidine Deaminase (AID): UDG Counterscreen signal (AID 1347427). Also: 0% is about no effect. Put shortly: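 Counterscreen read of UDG activity (2 U/mL, 4/3x) in the FRET deamination format with AID (1 uM, 4/3x), DJC20/DJC23 substrates (250 nM, 4x), 4 h at room temperature. NaOH stop, fluorescence at 560 ex/665 em.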
Test [13] deals with Single-stranded DNA cytosine deaminase (Homo sapiens) (UniProt Q9GZX7). Kind of test: Validation qHTS assay for inhibitors of Activation Induced Cytidine Deaminase (AID): AID signal (AID 1347429). Also: % is scaled to controls: 0 for no effect and ±100 for the full control effect. Put shortly: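 In this coupled qHTS, AID deaminates a FRET-labelled ssDNA substrate in the presence of UDG over 4 hr at room temperature. Compounds span up to 114 uM final.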
Chain of Single-stranded DNA cytosine deaminase (Homo sapiens) (Q9GZX7 whole entry, looked up): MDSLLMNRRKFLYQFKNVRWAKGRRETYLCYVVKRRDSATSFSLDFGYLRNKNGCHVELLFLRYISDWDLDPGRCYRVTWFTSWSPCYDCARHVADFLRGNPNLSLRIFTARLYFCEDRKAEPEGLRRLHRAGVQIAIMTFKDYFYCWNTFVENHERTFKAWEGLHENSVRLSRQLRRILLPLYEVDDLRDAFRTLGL
The target of test [14] is Calcium and integrin-binding protein 1 (Homo sapiens) (UniProt Q99828). The test can be described thus: Confirmatory qHTS for Identification of Calcium Integrin Binding Protein 1 (CIB1) Competitor (AID 1508617). Also: nearly all actives have a fitted effect of over 65% in size. Also: potency is read from the fitted curve at half-maximal effect. Put shortly: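 FP competition: CIB1-GST (1 uM final) in 5 mM HEPES pH 7.4, 125 mM NaCl, 5 mM CaCl2, 0.01% Tween20 preincubated 15 min RT with compounds (up to 114 uM), then FITC-alphaIIb peptide (100 nM), 15 min RT; Ex 480/Em 540.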
Chain of Calcium and integrin-binding protein 1 (Homo sapiens) (Q99828 whole entry, looked up): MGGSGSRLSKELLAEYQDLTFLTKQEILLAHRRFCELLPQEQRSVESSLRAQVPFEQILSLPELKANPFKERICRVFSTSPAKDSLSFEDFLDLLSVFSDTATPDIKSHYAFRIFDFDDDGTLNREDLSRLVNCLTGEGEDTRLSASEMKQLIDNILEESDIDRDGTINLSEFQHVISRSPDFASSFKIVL

For test [15] the target is unchanged. The test can be described thus: Validation qHTS for Identification of Calcium Integrin Binding protein 1 (CIB1) Competitor (AID 1508618). Also: % is scaled to controls: 0 for no effect and ±100 for the full control effect. Put shortly:
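Fluorescence polarization with 1 uM CIB1-GST and 100 nM FITC-alphaIIb peptide in HEPES pH 7.4, NaCl, 5 mM CaCl2, Tween20. Compounds at up to 114 uM final, preincubated with protein 15 min; read after 15 min more at RT.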

A short description of test [16]: Confirmatory qHTS for small molecule stabilizers of the endoplasmic reticulum resident proteome: Secreted ER Calcium Modulated Protein (SERCaMP) assay (AID 1508628).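 Also: SH-SY5Y cells given compound 16 h then thapsigargin 100 nM for 4 h; series mostly up to about 76 µM; % is scaled to controls: 0 for no effect and ±100 for the full control effect; nearly all actives have a fitted effect of over 40% in size.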 The method, boiled down: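 We seeded SH-SY5Y-GLuc-SERCaMP cells, added compounds (three concentrations in the primary run, eleven up to 76.6 uM in confirmation), incubated 16 h, depleted ER calcium with thapsigargin, and read luciferase 4 h later.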

The target of a further test is Papain (Carica papaya) (UniProt P00784). The test can be described thus: Primary qHTS assay for inhibitors of the protease papain (AID 1645873).
Chain of Papain (Carica papaya) (P00784 whole entry, looked up): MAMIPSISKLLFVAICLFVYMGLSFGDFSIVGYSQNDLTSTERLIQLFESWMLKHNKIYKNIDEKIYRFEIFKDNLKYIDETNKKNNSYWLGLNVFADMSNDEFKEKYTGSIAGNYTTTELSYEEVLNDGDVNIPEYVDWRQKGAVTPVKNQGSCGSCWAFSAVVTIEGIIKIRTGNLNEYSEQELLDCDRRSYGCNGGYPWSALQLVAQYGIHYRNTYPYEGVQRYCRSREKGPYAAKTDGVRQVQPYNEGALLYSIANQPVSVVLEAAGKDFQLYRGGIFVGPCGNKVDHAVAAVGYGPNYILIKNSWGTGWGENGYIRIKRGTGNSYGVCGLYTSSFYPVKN

Chain of Protein phosphatase 1D (Homo sapiens) (O15297 whole entry, looked up): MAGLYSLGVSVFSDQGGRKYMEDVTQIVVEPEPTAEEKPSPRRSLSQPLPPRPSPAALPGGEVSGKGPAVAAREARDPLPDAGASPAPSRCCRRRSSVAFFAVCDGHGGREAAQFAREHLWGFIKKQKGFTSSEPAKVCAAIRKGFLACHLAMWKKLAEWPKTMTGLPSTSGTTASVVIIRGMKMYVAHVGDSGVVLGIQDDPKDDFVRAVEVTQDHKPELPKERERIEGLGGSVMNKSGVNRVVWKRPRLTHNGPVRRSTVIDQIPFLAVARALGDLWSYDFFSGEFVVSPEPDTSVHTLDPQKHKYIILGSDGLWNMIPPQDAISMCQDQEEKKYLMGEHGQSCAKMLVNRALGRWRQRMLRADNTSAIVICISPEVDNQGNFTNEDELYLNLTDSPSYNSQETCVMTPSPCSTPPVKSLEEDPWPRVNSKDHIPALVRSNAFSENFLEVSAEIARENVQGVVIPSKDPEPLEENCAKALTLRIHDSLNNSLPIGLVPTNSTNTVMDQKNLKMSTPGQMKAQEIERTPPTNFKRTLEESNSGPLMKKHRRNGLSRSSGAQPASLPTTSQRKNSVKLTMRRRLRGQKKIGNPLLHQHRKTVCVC
Chain of Cytochrome P450 2C9 (Homo sapiens) (P11712 whole entry, looked up): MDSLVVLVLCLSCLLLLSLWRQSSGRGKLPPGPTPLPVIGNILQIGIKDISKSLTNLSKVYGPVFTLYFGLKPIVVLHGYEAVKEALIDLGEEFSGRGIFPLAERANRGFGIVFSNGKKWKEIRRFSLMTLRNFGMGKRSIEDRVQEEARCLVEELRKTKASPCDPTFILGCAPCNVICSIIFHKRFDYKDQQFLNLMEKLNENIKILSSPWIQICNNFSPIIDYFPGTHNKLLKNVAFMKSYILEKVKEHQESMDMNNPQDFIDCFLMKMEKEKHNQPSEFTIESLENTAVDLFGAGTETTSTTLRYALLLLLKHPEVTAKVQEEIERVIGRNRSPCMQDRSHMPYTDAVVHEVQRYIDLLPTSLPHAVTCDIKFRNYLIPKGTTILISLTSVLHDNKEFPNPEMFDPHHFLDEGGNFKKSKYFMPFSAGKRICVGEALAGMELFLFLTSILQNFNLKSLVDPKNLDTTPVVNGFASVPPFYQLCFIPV
Chain of Cytochrome P450 3A4 (Homo sapiens) (P08684 whole entry, looked up): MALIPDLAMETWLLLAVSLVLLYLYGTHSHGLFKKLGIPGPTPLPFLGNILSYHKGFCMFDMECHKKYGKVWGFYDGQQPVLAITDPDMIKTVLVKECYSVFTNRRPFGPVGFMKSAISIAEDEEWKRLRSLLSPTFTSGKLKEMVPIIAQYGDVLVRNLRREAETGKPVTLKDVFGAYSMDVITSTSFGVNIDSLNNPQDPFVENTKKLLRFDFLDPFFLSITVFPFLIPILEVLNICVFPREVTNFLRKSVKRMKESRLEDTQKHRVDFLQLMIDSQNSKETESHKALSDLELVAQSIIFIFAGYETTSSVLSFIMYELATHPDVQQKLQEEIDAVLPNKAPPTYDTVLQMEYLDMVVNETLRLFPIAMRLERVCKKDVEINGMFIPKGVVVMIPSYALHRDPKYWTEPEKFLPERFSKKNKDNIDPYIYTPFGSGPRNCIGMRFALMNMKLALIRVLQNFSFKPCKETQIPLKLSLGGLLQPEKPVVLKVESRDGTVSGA

For `C[C@]12CCC(=O)C=C1CC[C@@H]1[C@H]2[C@@H](O)C[C@@]2(C)[C@H]1CC[C@]2(O)C(=O)CO`, the Potency result in test [1] was “inactive”.
Take `CNC[C@@H](O)[C@@H](O)[C@H](O)[C@H](O)CO`: in test [1], the Potency result is “inactive”.
Regarding `O=C1CCc2ccc(OCCCCN3CCN(c4cccc(Cl)c4Cl)CC3)cc2N1`, in [2], the compound was called inactive. Moreover, the Potency entry in test [3], in test [4], in test [1] and in test [5] was “inactive” each time.
Regarding `Cc1c(C(=O)NN2CCCCC2)nn(-c2ccc(Cl)cc2Cl)c1-c1ccc(Cl)cc1`, the outcome in [2] was inactive. The Potency result in test [3], in test [4] and in [1] was “inactive” each time.
On to `COc1cc(C(C)=O)ccc1OCCCN1CCC(c2noc3cc(F)ccc23)CC1`, for which, in test [2], the outcome was inactive. In addition, the Potency entry in test [3], in test [1] and in [7] was “inactive” in each case. In addition, the Potency in test [6] is 5.49 µM (active).
Take `C=C(c1ccc(C(=O)O)cc1)c1cc2c(cc1C)C(C)(C)CCC2(C)C`: the Potency result in test [3], in [4], in [1], in test [6] and in test [5] was “inactive” throughout.
Turning to `Cc1cc(=O)c2c(O)c3c(O)cc(=O)c4c3c3c(cc(O)c1c23)C(C)(C)C=4O`, the compound was called inactive in test [2] and in test [8]. Further, the Potency entry in test [3], in test [4], in test [1], in [6], in test [7] and in [5] was “inactive” each time.
Consider `Cc1cccc(C)c1OCC(=O)N[C@@H](Cc1ccccc1)[C@@H](O)C[C@H](Cc1ccccc1)NC(=O)[C@H](C(C)C)N1CCCNC1=O`, for which the compound was classed as inactive in test [2]. For the same compound, the Potency result in test [3] and in [4] was “inactive” each time. Further, the Potency in [9] is 39.8 µM (active); in [6], 13.8 µM (active); in [7], 17.4 µM (active). In addition, the max response in [10] is -5.9% (inactive).
In the case of `O=C(OC1C[C@H]2CC[C@@H](C1)[N+]21CCCC1)C(O)(c1ccccc1)c1ccccc1` (stereo not given in full), the outcome in [2] and in test [8] was inactive. Further, the Potency entry in [3], in test [4], in test [1], in test [11] and in test [7] was “inactive” in each case. For the same compound, the Potency in test [6] was 6.17 µM (active).
`C[C@H](Cn1cnc2c(N)ncnc21)OCP(=O)(O)O`: the Potency result in test [4] and in test [1] was “inactive” throughout.
Turning to `CCN(CC)C(=S)SSC(=S)N(CC)CC`, the result in test [2], in test [13] and in test [15] was inactive. In addition, the Potency entry (in test [12]; in test [3]; in test [16]; in [1]; in test [6]; with Papain (Carica papaya)) was “inactive” throughout. Besides, the Potency in test [14] was 14.1 µM (active) and inactive; in test [4], 44.7 µM (active); in [9], 28.2 µM (active); in [11] it was 10 µM (active); in test [7], 7.7 µM (active) and 7.76 µM (active); in [5] it was 351 nM (active) and 2.66 µM (active) and 2.63 µM (active).
On to `COCCCOc1ccnc(CS(=O)c2nc3ccccc3[nH]2)c1C` (stereo not given), for which the compound was called inactive in test [2]. Moreover, the Potency entry in test [3], in test [1], in test [11], in test [6] and in test [5] was “inactive” each time. For the same compound, the Potency in [4] is 39.8 µM (active) and inactive; in test [7] it was “inactive and 15.1 µM (active)”.
Regarding `O=C(O)c1cccnc1Nc1cccc(C(F)(F)F)c1`, the compound was classed as inactive in test [2], in [13] and in [15]. The Potency entry in test [12], in test [3], in [4], in test [1], in test [11] and in test [6] was “inactive” in each case.
In the case of `NC(=O)Cc1cccc(C(=O)c2ccccc2)c1N`, in test [2], the compound was called inactive. For the same compound, the Potency entry in test [3], in [4], in test [1], in [11], in [6] and in test [7] was “inactive” in each case.
`CC1(C)C(=O)N(CCN2CCC(C(=O)c3ccc(F)cc3)CC2)c2ccccc21`: the Potency entry (in [12]; in test [3]; in test [4]; with Papain (Carica papaya)) was “inactive” each time. The compound was classed as inactive in test [13] and in test [15].
Regarding `COc1c(O)cc2c(c1O)[C@@H]1O[C@H](CO)[C@@H](O)[C@H](O)[C@H]1OC2=O`, the Potency entry in [4], in test [6], in test [7] and in [5] was “inactive” each time.
On to `COC(=O)N[C@H](C(=O)N[C@@H](Cc1ccccc1)[C@@H](O)CN(Cc1ccc(-c2ccccn2)cc1)NC(=O)[C@@H](NC(=O)OC)C(C)(C)C)C(C)(C)C`, for which the call in test [2] was inactive. The Potency result in test [3], in test [4], in test [1] and in [11] was “inactive” throughout.
